In publication PMC13494018:

target: VTCN1, Q7Z7D3
Sequence (Q7Z7D3 whole entry): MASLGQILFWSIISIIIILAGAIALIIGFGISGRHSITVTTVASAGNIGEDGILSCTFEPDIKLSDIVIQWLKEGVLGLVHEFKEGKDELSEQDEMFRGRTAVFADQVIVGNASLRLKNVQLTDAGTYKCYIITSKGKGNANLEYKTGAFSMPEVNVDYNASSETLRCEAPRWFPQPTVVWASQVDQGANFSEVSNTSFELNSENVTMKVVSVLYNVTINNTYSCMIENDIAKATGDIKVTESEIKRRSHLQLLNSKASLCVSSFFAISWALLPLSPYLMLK

| Binder | binding in a display sort |
| --- | --- |
| design_599_7ce25d4d-e004-4b84-a16f-baf856d943ab_1128_dldesign_0_cycle1_af2pred (protein) MLSKEASEVIKKAVKAAKKVAEAGKKLGIGEKAKKEAAKKVEEVADAVVESLEKGKEAAEKFAKEAEVLAKLAKA | not found (inactive) |
| design_599_7ce25d4d-e004-4b84-a16f-baf856d943ab_1137_dldesign_0_cycle1_af2pred (protein) GAAAAAAAQEARQAIAEAEFAAAKGDPAAEAALEKAAAAAEKAAAADPEVGAKVKALVDKARAKVAAAKAA | not found (inactive) |
| design_599_7ce25d4d-e004-4b84-a16f-baf856d943ab_1147_dldesign_0_cycle1_af2pred (protein) DAEKLMKKAKEYAELAKQAKEKGTPSSAQVAEFHAEIAEELAKKAEELDPKYKKEAEEIKKIAKEAKAVGEKADEEILKKIK | not found (inactive) |
| design_599_7ce25d4d-e004-4b84-a16f-baf856d943ab_1149_dldesign_0_cycle1_af2pred (protein) DVLEKMKELVKEIIEAASKLSPDIAKIFEAAGKVALKKYEEDPEAGIKGAQKLAAVGARVALPDKEAAERLKELAKEVA | not found (inactive) |
| design_599_7ce25d4d-e004-4b84-a16f-baf856d943ab_1164_dldesign_0_cycle1_af2pred (protein) GKEEAYKKAKEAAEKALEKAEKALKLAKEGKIEEAAKELAEAQELRAEAEFYANKSDKEKKEELLKLIEEAKKKIKEARKVAKEKA | not found (inactive) |
| design_599_7ce25d4d-e004-4b84-a16f-baf856d943ab_1166_dldesign_0_cycle1_af2pred (protein) AEELYEKAKKLLTEAIFGLADGTINEEEALKAIEEGRKAAEELKKLGDEEKAEELERGVRALEDMIEDIRKAE | not found (inactive) |
| design_599_7ce25d4d-e004-4b84-a16f-baf856d943ab_1182_dldesign_0_cycle1_af2pred (protein) AAVEAALAAAEAEFDRAAAFARGAAAAAVKNPKTKAFGEEALKKLDALKAEVAAAKADPEAALKAAKAAAAEAEAIMDEALEANAKA | not found (inactive) |
| design_599_7ce25d4d-e004-4b84-a16f-baf856d943ab_1357_dldesign_0_cycle1_af2pred (protein) EEEERRREERAREAREAAEEAKALAEKVKANPKATQEEIDKLNQLALQAEVAEEAIREGYAVEAAERRAREALEEAKKIAEEAEKKAA | not found (inactive) |
| design_599_7ce25d4d-e004-4b84-a16f-baf856d943ab_1363_dldesign_0_cycle1_af2pred (protein) GEAEKAARYLKLAEELAAEVKKNYDNAEKLKEIAREAREAAKEAPESVKPVLAKVAQDAYEARAEAERNASLN | not found (inactive) |
| design_599_7ce25d4d-e004-4b84-a16f-baf856d943ab_1383_dldesign_0_cycle1_af2pred (protein) SEEEKKKKYEEAKKKMEKAGEEALKNVEDGAVVMDALATMREAVHEAEKLSPEYGKEARKLLEKYREEIKKKREEVEKKKAEEEKK | not found (inactive) |
| design_599_7ce25d4d-e004-4b84-a16f-baf856d943ab_1476_dldesign_0_cycle1_af2pred (protein) GEELEKLKKRAEKLLEEGKKKAKEDPEEGRKVAKEIRAEGKAHPEGKEAFAKAAAEVYQYIAEEEQKERLKKN | not found (inactive) |
| design_599_7ce25d4d-e004-4b84-a16f-baf856d943ab_1590_dldesign_0_cycle1_af2pred (protein) MEEAVKKVKELGKEALKRIEEAGKGTPEELEKKSAEVAKEFDAKVEELASKSSPEAAKAILEEAAKARKEMQETYKKALEQAKKNA | not found (inactive) |
| design_599_7ce25d4d-e004-4b84-a16f-baf856d943ab_1596_dldesign_0_cycle1_af2pred (protein) DEEIKKKAEELKKKAEELEKEAETANAEELKKLAEEAIKLASKAAQLAEYAPKELAPYAEEVENYVSDIAVKAIQKRREVEEKEKKE | not found (inactive) |
| design_599_7ce25d4d-e004-4b84-a16f-baf856d943ab_1610_dldesign_0_cycle1_af2pred (protein) DLKEKAKKGIELAKELIEKAKELKKKGDIIGAIAYAERAIHAAEAALKIAKKADPELAKEAKKVLEEAKKELEKIEKE | not found (inactive) |
| design_599_7ce25d4d-e004-4b84-a16f-baf856d943ab_1658_dldesign_0_cycle1_af2pred (protein) EEIQKKNNFLAYAEAAIHAAEAIAKNSDEKTGKALKEEAKKVKEHEDDKEEAIKHLEKAAKIAAGHPGAPILQKRVAKAKAAA | not found (inactive) |
| design_599_7ce25d4d-e004-4b84-a16f-baf856d943ab_1672_dldesign_0_cycle1_af2pred (protein) TPSPELAAKITAATDEILELADKNIEEGGENLDEVEKTATEKGKELGMTKLANALIKSAKIGVELQKKTK | not found (inactive) |
| design_599_7ce25d4d-e004-4b84-a16f-baf856d943ab_1731_dldesign_0_cycle1_af2pred (protein) AAADAKKIQALREKVAEAAALAKDPKTAAEAAKIAKATAKEAKEAAKAATDPAAKKAFAKVAEKAKAVAEEAEKIAKA | not found (inactive) |
| design_599_7ce25d4d-e004-4b84-a16f-baf856d943ab_1749_dldesign_0_cycle1_af2pred (protein) MEKEEELKYGEELLKKAREEAKKKIEKAAKEGKIAEGAQEAIQVINEYSFEAAKKAKKEEVKKKIWEKGKEIKKEVVERAKELVKEQE | not found (inactive) |
| design_599_7ce25d4d-e004-4b84-a16f-baf856d943ab_1788_dldesign_0_cycle1_af2pred (protein) MEEERREEGRRLAEELVEKAKKAKELAKSGEKIEEAKKLLKEAREEAKKAAKAGLLTPEELKEVADAIHEAYEAIAEGEAKK | not found (inactive) |
